In PubChem BioAssay:
Unmarked numbers belong to inactive results. Inconclusive results are not listed. The source made the active and inactive calls.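 How the source made its calls, unless noted: active means viability increase at or above a cutoff of the median across tested compounds plus 3 SD (cut at about 8.5% in these data, passing the limit was not always enough); inconclusive means some gains above the cutoff, reason not given; inactive means the rest.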

Assay: viability gain of MRP-1-high H69AR cells under doxorubicin, pilot screen, MRP-1 activator project, CellTiter-Glo, duplicate (AID 807);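 further: compound pretreatment 18-22 h then 72 h combined with doxorubicin; 0% = doxorubicin alone and 100% = vehicle without doxorubicin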
Details: H69AR viability with doxorubicin, CellTiter-Glo luminescence; at 10 µM; hits give high values

**Q.** Which viability increase does the source give for `Cc1ccc(S(=O)(=O)NC2OC(=O)C(Cl)=C2Cl)cc1` (stereo not drawn) here?
**A.** -3.7%

**Q.** For `O=C(Nc1ccccc1)OCCOc1ccccc1`, which viability increase is on record?
**A.** 2.54%

**Q.** With `COC(=O)C1=C(C)N(C)C(C)=C(C(=O)OC)C1c1cccc(Br)c1` as the compound, how does the viability increase read?
**A.** 0.06%

**Q.** With `CCC(C)NS(=O)(=O)c1ccc(NC(=O)c2c(-c3ccccc3)noc2C)cc1` (stereo not drawn) as the compound, how does the viability increase read?
**A.** -0.12%

**Q.** Which viability increase does the source give for `CN(C)S(=O)(=O)c1ccc(NC(=O)C2COc3ccccc3O2)cc1` (stereo not drawn) here?
**A.** 0.49%

**Q.** With `Cc1cc(C)cc(N(CC(=O)Nc2c(C)n(C)n(-c3ccccc3)c2=O)S(C)(=O)=O)c1` as the compound, how does the viability increase read?
**A.** -1.95%

**Q.** For `CCOC(=O)C1CCCN(C(=O)Cn2ncc3c(=O)oc4ccc(C)cc4c32)C1` (stereo not drawn), which viability increase is on record?
**A.** -1.41%

**Q.** With `Cn1c(=O)c2c(nc(-n3ccnc3)n2Cc2ccc(Cl)cc2Cl)n(C)c1=O` as the compound, how does the viability increase read?
**A.** -4.31%

**Q.** With `CCOC(=O)c1ccc(NC(=O)C2CCN(S(=O)(=O)c3ccccc3)CC2)cc1` as the compound, how does the viability increase read?
**A.** -2.54%

**Q.** With `COc1ccc(-c2c(C)oc3c(CN4CCCCC4C)c(O)ccc3c2=O)cc1OC` (stereo not drawn) as the compound, how does the viability increase read?
**A.** -9.18%

**Q.** Which viability increase does the source give for `CCCC(=N)C1=C(O)CC(CC(C)SCC)CC1=O` (stereo not drawn) here?
**A.** -1.06%

**Q.** With `NC(=O)C1CCN(C(=O)c2ccc(CS(=O)(=O)c3c(Cl)cccc3Cl)o2)CC1` as the compound, how does the viability increase read?
**A.** -0.98%

**Q.** Which viability increase does the source give for `CC(C)Sc1nc2c(cnn2-c2ccc(F)cc2)c(=O)[nH]1` here?
**A.** -3.72%

**Q.** For `COc1ccc(C(=O)Nc2ccc(S(=O)(=O)N3CCCCC3C)cc2)c(OC)c1OC` (stereo not drawn), which viability increase is on record?
**A.** -0.18%

**Q.** With `COc1ccccc1N1CCN(Cc2cc(Br)c(O)c3ncccc23)CC1` as the compound, how does the viability increase read?
**A.** -6.58%

**Q.** Which viability increase does the source give for `CCc1nc(N(CC)CC)c2oc3ccccc3c2n1` here?
**A.** -4.87%

**Q.** With `Cc1cc(NC(=O)c2cc(CC(C)C)on2)no1` as the compound, how does the viability increase read?
**A.** -1.75%

**Q.** With `CCOC(=O)CNC(=O)c1cn(CC(C)C)c(=O)c2cc(OC)c(OC)cc12` as the compound, how does the viability increase read?
**A.** -1.77%

**Q.** With `Nc1c(C(=O)c2ccc(Br)s2)oc2ccccc12` as the compound, how does the viability increase read?
**A.** -5.46%

**Q.** With `CCn1c(N)nc2c1c(=O)n(C)c(=O)n2C` as the compound, how does the viability increase read?
**A.** -1.39%

**Q.** With `COc1ccc(CNC(=O)CS(=O)Cc2nc(-c3ccccc3C)oc2C)cc1` (stereo not drawn) as the compound, how does the viability increase read?
**A.** -0.34%

**Q.** Which viability increase does the source give for `CCNC(=O)Cc1ccc(NS(=O)(=O)c2ccc(F)cc2)cc1` here?
**A.** -2.21%

**Q.** With `CCc1ccc(-c2nc(CN3CCCC(C(=O)O)C3)c(C)o2)cc1` (stereo not drawn) as the compound, how does the viability increase read?
**A.** 1.14%

**Q.** With `Cc1nnc(SCCC(C)C)[nH]c1=O` as the compound, how does the viability increase read?
**A.** -2.93%

**Q.** Which viability increase does the source give for `O=C(Cn1c(S(=O)(=O)Cc2ccccc2)nc2ccccc21)N1CCCCC1` here?
**A.** -6.5%

**Q.** For `COc1cc(C(=O)NCc2ccco2)c(Br)c(OC)c1OC`, which viability increase is on record?
**A.** -4.68%

**Q.** For `COc1ccc(O)c(-c2[nH]ncc2C(=O)c2ccccc2)c1`, which viability increase is on record?
**A.** -2.45%

**Q.** With `Cc1ccc(Cl)cc1NC(=O)COC(=O)C1CCCC1` as the compound, how does the viability increase read?
**A.** -0.05%

**Q.** Which viability increase does the source give for `Cc1cc(NCc2ccco2)nc2cc(O)ccc12` here?
**A.** -5.57%

**Q.** With `CC(=O)c1c(N2CCN(c3ccccc3)CC2)nc(=S)n(-c2ccccc2)c1C` as the compound, how does the viability increase read?
**A.** -3.16%

**Q.** For `O=C(CSCC(=O)N1CCOCC1)Nc1nc(-c2ccc3c(c2)OCO3)cs1`, which viability increase is on record?
**A.** -3.99%

**Q.** With `Cc1ccc(C(=O)N2CCN(C3CCCCC3)CC2)s1` as the compound, how does the viability increase read?
**A.** -1.15%

**Q.** For `CC1=C(C(=O)OCc2ccccc2)C(c2ccco2)C2=C(CC(C)(C)CC2=O)N1` (stereo not drawn), which viability increase is on record?
**A.** -6.3%

**Q.** Which viability increase does the source give for `COC(=O)C1Sc2[nH]c(=O)sc2C(c2ccc(Cl)cc2)C1C(=O)OC` (stereo not drawn) here?
**A.** -5.67%

**Q.** Which viability increase does the source give for `CC12C(=O)N(c3ccccn3)C(=O)C1C1C=CC2C1` (stereo not drawn) here?
**A.** -0.78%

**Q.** With `c1ccc(Cn2ncc3c(N4CCCCC4)ncnc32)cc1` as the compound, how does the viability increase read?
**A.** -0.97%

**Q.** Which viability increase does the source give for `CCOc1ccccc1Nc1nnc(C)c(=O)[nH]1` here?
**A.** -0.35%

**Q.** Which viability increase does the source give for `CCOCCCNC(=O)C(c1ccc(OC)cc1)N(Cc1ccc2c(c1)OCO2)C(=O)CNC(C)=O` (stereo not drawn) here?
**A.** 2.19%

**Q.** With `CCCCC(CC)C(=O)NCCc1ccc(S(N)(=O)=O)cc1` (stereo not drawn) as the compound, how does the viability increase read?
**A.** -0.52%

Assay: growth suppression of beta-catenin knockout HCT116, pilot screen, human colon tumor cells (AID 823;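 active means cell viability at or below a set limit in both duplicate runs, the limit being the all-compound median minus 4 SD, cut at about 23% in these data, passing the limit was not always enough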;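 further: 0% = wells killed by 20 µM Hyamine and 100% = untreated DMSO cell wells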)
Details: CellTiter-Glo, 60 h, at 10 µM, hits give low values

**Q.** Which viability does the source give for `Cc1ccc(S(=O)(=O)NC2OC(=O)C(Cl)=C2Cl)cc1` (stereo not drawn) here?
**A.** 86.4%

**Q.** For `O=C(Nc1ccccc1)OCCOc1ccccc1`, which viability is on record?
**A.** 91.7%

**Q.** For `COC(=O)C1=C(C)N(C)C(C)=C(C(=O)OC)C1c1cccc(Br)c1`, which viability is on record?
**A.** 72%

**Q.** For `CCC(C)NS(=O)(=O)c1ccc(NC(=O)c2c(-c3ccccc3)noc2C)cc1` (stereo not drawn), which viability is on record?
**A.** 86.3%

**Q.** With `CN(C)S(=O)(=O)c1ccc(NC(=O)C2COc3ccccc3O2)cc1` (stereo not drawn) as the compound, how does the viability read?
**A.** 90.2%

**Q.** With `Cc1cc(C)cc(N(CC(=O)Nc2c(C)n(C)n(-c3ccccc3)c2=O)S(C)(=O)=O)c1` as the compound, how does the viability read?
**A.** 96.2%

**Q.** For `CCOC(=O)C1CCCN(C(=O)Cn2ncc3c(=O)oc4ccc(C)cc4c32)C1` (stereo not drawn), which viability is on record?
**A.** 106%

**Q.** For `Cn1c(=O)c2c(nc(-n3ccnc3)n2Cc2ccc(Cl)cc2Cl)n(C)c1=O`, which viability is on record?
**A.** 89.2%

**Q.** Which viability does the source give for `CCOC(=O)c1ccc(NC(=O)C2CCN(S(=O)(=O)c3ccccc3)CC2)cc1` here?
**A.** 66.4%

**Q.** For `COc1ccc(-c2c(C)oc3c(CN4CCCCC4C)c(O)ccc3c2=O)cc1OC` (stereo not drawn), which viability is on record?
**A.** 103%

**Q.** For `CCCC(=N)C1=C(O)CC(CC(C)SCC)CC1=O` (stereo not drawn), which viability is on record?
**A.** 97.5%

**Q.** Which viability does the source give for `NC(=O)C1CCN(C(=O)c2ccc(CS(=O)(=O)c3c(Cl)cccc3Cl)o2)CC1` here?
**A.** 109%

**Q.** Which viability does the source give for `CC(C)Sc1nc2c(cnn2-c2ccc(F)cc2)c(=O)[nH]1` here?
**A.** 90.7%

**Q.** Which viability does the source give for `COc1ccc(C(=O)Nc2ccc(S(=O)(=O)N3CCCCC3C)cc2)c(OC)c1OC` (stereo not drawn) here?
**A.** 91.2%

**Q.** Which viability does the source give for `COc1ccccc1N1CCN(Cc2cc(Br)c(O)c3ncccc23)CC1` here?
**A.** 6.37% (active)

**Q.** With `CCc1nc(N(CC)CC)c2oc3ccccc3c2n1` as the compound, how does the viability read?
**A.** 75.5%

**Q.** Which viability does the source give for `Cc1cc(NC(=O)c2cc(CC(C)C)on2)no1` here?
**A.** 106%

**Q.** For `CCOC(=O)CNC(=O)c1cn(CC(C)C)c(=O)c2cc(OC)c(OC)cc12`, which viability is on record?
**A.** 105%

**Q.** With `Nc1c(C(=O)c2ccc(Br)s2)oc2ccccc12` as the compound, how does the viability read?
**A.** 88.8%

**Q.** With `CCn1c(N)nc2c1c(=O)n(C)c(=O)n2C` as the compound, how does the viability read?
**A.** 108%

**Q.** With `COc1ccc(CNC(=O)CS(=O)Cc2nc(-c3ccccc3C)oc2C)cc1` (stereo not drawn) as the compound, how does the viability read?
**A.** 96.7%

**Q.** Which viability does the source give for `CCNC(=O)Cc1ccc(NS(=O)(=O)c2ccc(F)cc2)cc1` here?
**A.** 100%

**Q.** With `CCc1ccc(-c2nc(CN3CCCC(C(=O)O)C3)c(C)o2)cc1` (stereo not drawn) as the compound, how does the viability read?
**A.** 97.6%

**Q.** With `Cc1nnc(SCCC(C)C)[nH]c1=O` as the compound, how does the viability read?
**A.** 101%

**Q.** For `O=C(Cn1c(S(=O)(=O)Cc2ccccc2)nc2ccccc21)N1CCCCC1`, which viability is on record?
**A.** 107%

**Q.** With `COc1cc(C(=O)NCc2ccco2)c(Br)c(OC)c1OC` as the compound, how does the viability read?
**A.** 98.3%

**Q.** For `COc1ccc(O)c(-c2[nH]ncc2C(=O)c2ccccc2)c1`, which viability is on record?
**A.** 101%

**Q.** Which viability does the source give for `Cc1ccc(Cl)cc1NC(=O)COC(=O)C1CCCC1` here?
**A.** 99.1%

**Q.** Which viability does the source give for `Cc1cc(NCc2ccco2)nc2cc(O)ccc12` here?
**A.** 92.7%

**Q.** Which viability does the source give for `CC(=O)c1c(N2CCN(c3ccccc3)CC2)nc(=S)n(-c2ccccc2)c1C` here?
**A.** 92.9%

**Q.** With `O=C(CSCC(=O)N1CCOCC1)Nc1nc(-c2ccc3c(c2)OCO3)cs1` as the compound, how does the viability read?
**A.** 100%

**Q.** For `Cc1ccc(C(=O)N2CCN(C3CCCCC3)CC2)s1`, which viability is on record?
**A.** 102%

**Q.** For `CC1=C(C(=O)OCc2ccccc2)C(c2ccco2)C2=C(CC(C)(C)CC2=O)N1` (stereo not drawn), which viability is on record?
**A.** 71.9%

**Q.** For `COC(=O)C1Sc2[nH]c(=O)sc2C(c2ccc(Cl)cc2)C1C(=O)OC` (stereo not drawn), which viability is on record?
**A.** 91.3%

**Q.** Which viability does the source give for `CC12C(=O)N(c3ccccn3)C(=O)C1C1C=CC2C1` (stereo not drawn) here?
**A.** 96.6%

**Q.** With `c1ccc(Cn2ncc3c(N4CCCCC4)ncnc32)cc1` as the compound, how does the viability read?
**A.** 96.2%

**Q.** For `CCOc1ccccc1Nc1nnc(C)c(=O)[nH]1`, which viability is on record?
**A.** 105%

**Q.** With `CCOCCCNC(=O)C(c1ccc(OC)cc1)N(Cc1ccc2c(c1)OCO2)C(=O)CNC(C)=O` (stereo not drawn) as the compound, how does the viability read?
**A.** 104%

**Q.** With `CCCCC(CC)C(=O)NCCc1ccc(S(N)(=O)=O)cc1` (stereo not drawn) as the compound, how does the viability read?
**A.** 93.2%
